# Measurements published in ChEMBL document CHEMBL3988442, “University of Dundee, Small-Polar-MMV Screening Library” (2021).
# For part of these data: Results with a measured potency or affinity are listed apart.
# Tests used:
# Parameters in all cases: scale not given: direction of the effect not stated beside the values
# [1] = target: Protein translocase subunit SecA (Escherichia coli (strain K12)) (UniProt P10408); test: Assay to Identify E. coli SecA ATPase Inhibitors; format: functional; conditions: 30 µM
# [2] = target: T1, Ubiquitin-activating enzyme e1, putative (Leishmania donovani (strain BPK282A1)) (UniProt E9BSI1); test: Leishmania donovani Ubiquitin Activating Enzyme (LdE1); format: functional; conditions: 30 µM
# T1 sequence (whole entry): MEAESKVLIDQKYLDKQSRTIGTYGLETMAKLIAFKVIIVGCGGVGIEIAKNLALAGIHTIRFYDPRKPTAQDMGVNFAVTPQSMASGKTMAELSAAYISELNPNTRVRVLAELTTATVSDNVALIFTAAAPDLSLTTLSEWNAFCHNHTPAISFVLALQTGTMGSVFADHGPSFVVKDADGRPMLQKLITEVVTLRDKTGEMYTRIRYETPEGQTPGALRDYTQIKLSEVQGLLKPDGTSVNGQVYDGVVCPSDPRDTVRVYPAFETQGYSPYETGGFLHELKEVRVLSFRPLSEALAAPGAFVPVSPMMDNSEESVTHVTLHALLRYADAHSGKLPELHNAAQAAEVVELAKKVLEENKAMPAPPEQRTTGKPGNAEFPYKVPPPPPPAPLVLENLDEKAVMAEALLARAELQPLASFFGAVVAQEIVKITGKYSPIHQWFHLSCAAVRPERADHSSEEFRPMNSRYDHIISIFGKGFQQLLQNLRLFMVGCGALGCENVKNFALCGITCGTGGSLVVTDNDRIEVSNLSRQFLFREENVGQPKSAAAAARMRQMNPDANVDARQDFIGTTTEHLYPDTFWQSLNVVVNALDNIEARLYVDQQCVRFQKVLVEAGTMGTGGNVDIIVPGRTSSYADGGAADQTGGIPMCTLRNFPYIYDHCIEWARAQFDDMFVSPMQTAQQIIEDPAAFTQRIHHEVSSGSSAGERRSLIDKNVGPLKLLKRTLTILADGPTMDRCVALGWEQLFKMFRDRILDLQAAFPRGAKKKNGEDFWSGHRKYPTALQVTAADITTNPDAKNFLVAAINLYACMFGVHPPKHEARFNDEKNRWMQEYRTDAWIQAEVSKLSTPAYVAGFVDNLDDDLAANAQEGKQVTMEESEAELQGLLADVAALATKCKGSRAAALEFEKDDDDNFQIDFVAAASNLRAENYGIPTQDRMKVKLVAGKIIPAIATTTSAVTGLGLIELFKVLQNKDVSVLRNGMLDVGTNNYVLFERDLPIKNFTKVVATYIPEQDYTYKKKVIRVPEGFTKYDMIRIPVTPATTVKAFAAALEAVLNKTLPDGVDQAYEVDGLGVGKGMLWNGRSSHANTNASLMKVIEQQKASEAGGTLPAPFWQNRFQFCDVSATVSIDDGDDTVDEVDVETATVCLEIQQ
# [3] = target: T2, Aspartate--tRNA(Asp/Asn) ligase (Mycobacterium tuberculosis (strain ATCC 25618 / H37Rv)) (UniProt P9WFW3); test: Assay for Asp RNA synthetase-1 from Mycobacterium tuberculosis; format: functional; conditions: 30 µM; further: in the data most compounds retested in dose-response had high values
# T2 sequence (whole entry): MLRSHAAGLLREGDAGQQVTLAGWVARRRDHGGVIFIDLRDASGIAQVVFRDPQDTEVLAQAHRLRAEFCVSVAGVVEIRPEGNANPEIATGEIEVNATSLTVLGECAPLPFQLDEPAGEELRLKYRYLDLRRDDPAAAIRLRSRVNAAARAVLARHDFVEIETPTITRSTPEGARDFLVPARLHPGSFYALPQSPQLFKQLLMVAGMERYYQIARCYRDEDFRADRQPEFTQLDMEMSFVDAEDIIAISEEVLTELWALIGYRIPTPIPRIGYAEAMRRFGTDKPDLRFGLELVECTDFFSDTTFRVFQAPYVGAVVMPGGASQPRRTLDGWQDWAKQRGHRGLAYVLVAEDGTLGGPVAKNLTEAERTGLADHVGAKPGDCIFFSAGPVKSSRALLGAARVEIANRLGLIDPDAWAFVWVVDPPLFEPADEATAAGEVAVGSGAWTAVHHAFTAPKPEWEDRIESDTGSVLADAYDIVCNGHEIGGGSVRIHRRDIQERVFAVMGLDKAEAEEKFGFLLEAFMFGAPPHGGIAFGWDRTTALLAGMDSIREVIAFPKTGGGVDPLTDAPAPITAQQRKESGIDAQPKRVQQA
# [4] = target: AMP-activated protein kinase, AMPK (Homo sapiens) (UniProt P54646+O43741+P54619+Q9UGJ0+Q9Y478+Q13131+Q9UGI9); test: AMP-dependent Kinase enzyme assay. An in vitro enzyme assay that detects ADP turnover that is directly proportional to AMPK activity. This uses naive AMPK that is activated during the assay with MK-8722; format: functional; conditions: 30 µM
# [5] = target: Sialic acid-binding Ig-like lectin 9 (Homo sapiens) (UniProt Q9Y336); test: Hs-Siglec9 ALPHAscreen SOP 20170721; conditions: 10 µM
# Trypanosoma cruzi = test: Trypanosoma cruzi phosphomannomutase and mannose-1-phosphate guanylyltransferase assay; format: functional; conditions: 10 µM
# [6] = target: T3, Arginase-2, mitochondrial (Homo sapiens) (UniProt P78540); test: in vitro enzyme assay to detect the production of urea directly proportional to the activity of Arginase II; format: functional; conditions: 33.3 µM; further: in the data most compounds retested in dose-response had high values
# T3 sequence (whole entry): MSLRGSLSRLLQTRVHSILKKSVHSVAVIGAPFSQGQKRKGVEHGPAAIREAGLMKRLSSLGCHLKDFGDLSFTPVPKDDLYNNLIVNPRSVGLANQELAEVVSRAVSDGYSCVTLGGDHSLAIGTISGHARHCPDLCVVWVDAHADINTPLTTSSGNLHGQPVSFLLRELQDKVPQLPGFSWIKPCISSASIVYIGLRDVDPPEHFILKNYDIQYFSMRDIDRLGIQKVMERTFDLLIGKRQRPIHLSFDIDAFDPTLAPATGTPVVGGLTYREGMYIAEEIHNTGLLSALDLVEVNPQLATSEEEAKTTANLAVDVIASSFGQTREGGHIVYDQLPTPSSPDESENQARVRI
# [7] = target: T4, Proteasome subunit beta (Trypanosoma cruzi) (UniProt O96673); test: Trypanosoma cruzi proteasome chymotrypsin-like activity (TcProtChymo) assay.; further: in the data most compounds retested in dose-response had high values; format: functional; conditions: 9.37 µM
# T4 sequence (whole entry): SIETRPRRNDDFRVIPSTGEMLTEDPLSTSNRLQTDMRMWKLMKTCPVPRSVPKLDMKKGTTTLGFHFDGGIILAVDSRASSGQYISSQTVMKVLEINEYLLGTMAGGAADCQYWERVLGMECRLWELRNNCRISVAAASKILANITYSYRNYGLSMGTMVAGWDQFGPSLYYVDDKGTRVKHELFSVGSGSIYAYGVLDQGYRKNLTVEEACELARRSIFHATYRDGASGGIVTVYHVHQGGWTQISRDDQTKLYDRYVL
# Homo sapiens = organism: Homo sapiens; test: To identify inhibition of the IFN signalling (Jak-Stat) pathway via expression of an eGFP reporter gene under the control of an IFN-stimulated response element (ISRE) containing MxA promoter.; format: functional; conditions: 30 µM
# [8] = target: Shiga toxin 2 (Escherichia coli O157:H7) (UniProt P09385+P09386); test: E. coli 0.157:H7 Shiga Toxin SOP - stx2 screening assay; format: functional; conditions: 30 µM
# [9] = target: T5, Tyrosyl-tRNA synthetase, putative (Trypanosoma cruzi (strain CL Brener)) (UniProt Q4DSP6); test: Trypanosoma cruzi tyrosyl tRNA synthetase (TcYRS) _High Tyrosine SOP; format: functional; conditions: 30 µM; further: in the data most compounds retested in dose-response had high values
# T5 sequence (whole entry): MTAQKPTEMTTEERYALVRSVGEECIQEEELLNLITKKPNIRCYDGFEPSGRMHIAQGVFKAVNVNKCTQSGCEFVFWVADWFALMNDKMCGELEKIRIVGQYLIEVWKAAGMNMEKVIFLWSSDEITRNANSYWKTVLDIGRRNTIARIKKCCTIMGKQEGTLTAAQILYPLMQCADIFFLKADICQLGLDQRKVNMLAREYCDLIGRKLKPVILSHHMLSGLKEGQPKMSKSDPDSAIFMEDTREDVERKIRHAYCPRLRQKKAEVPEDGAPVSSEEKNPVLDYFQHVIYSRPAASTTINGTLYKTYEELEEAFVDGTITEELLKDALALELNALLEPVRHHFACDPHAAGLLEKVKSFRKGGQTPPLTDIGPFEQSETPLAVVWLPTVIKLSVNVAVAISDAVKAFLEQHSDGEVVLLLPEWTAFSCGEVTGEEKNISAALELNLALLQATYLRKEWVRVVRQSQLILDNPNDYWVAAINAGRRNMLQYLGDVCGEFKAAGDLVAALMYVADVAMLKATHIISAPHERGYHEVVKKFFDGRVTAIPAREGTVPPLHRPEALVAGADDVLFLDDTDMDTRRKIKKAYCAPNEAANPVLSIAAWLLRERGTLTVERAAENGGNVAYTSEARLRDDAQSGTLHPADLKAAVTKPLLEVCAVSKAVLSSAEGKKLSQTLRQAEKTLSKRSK
# [10] = target: T5, Tyrosyl-tRNA synthetase, putative (Trypanosoma cruzi (strain CL Brener)); test: Trypanosoma cruzi tyrosyl tRNA synthetase (TcYRS) SOP; format: functional; conditions: 30 µM
# [11] = target: Chromo domain-containing protein 1 (Saccharomyces cerevisiae (strain ATCC 204508 / S288c) (Baker's yeast)) (UniProt P32657); test: ScCHD-1 Enzyme Inhibition Assay; format: functional; conditions: 30 µM; further: in the data most compounds retested in dose-response had high values
# Sequence of Chromo domain-containing protein 1 (Saccharomyces cerevisiae (strain ATCC 204508 / S288c) (Baker's yeast)) (P32657 whole entry, the tested form may be a part): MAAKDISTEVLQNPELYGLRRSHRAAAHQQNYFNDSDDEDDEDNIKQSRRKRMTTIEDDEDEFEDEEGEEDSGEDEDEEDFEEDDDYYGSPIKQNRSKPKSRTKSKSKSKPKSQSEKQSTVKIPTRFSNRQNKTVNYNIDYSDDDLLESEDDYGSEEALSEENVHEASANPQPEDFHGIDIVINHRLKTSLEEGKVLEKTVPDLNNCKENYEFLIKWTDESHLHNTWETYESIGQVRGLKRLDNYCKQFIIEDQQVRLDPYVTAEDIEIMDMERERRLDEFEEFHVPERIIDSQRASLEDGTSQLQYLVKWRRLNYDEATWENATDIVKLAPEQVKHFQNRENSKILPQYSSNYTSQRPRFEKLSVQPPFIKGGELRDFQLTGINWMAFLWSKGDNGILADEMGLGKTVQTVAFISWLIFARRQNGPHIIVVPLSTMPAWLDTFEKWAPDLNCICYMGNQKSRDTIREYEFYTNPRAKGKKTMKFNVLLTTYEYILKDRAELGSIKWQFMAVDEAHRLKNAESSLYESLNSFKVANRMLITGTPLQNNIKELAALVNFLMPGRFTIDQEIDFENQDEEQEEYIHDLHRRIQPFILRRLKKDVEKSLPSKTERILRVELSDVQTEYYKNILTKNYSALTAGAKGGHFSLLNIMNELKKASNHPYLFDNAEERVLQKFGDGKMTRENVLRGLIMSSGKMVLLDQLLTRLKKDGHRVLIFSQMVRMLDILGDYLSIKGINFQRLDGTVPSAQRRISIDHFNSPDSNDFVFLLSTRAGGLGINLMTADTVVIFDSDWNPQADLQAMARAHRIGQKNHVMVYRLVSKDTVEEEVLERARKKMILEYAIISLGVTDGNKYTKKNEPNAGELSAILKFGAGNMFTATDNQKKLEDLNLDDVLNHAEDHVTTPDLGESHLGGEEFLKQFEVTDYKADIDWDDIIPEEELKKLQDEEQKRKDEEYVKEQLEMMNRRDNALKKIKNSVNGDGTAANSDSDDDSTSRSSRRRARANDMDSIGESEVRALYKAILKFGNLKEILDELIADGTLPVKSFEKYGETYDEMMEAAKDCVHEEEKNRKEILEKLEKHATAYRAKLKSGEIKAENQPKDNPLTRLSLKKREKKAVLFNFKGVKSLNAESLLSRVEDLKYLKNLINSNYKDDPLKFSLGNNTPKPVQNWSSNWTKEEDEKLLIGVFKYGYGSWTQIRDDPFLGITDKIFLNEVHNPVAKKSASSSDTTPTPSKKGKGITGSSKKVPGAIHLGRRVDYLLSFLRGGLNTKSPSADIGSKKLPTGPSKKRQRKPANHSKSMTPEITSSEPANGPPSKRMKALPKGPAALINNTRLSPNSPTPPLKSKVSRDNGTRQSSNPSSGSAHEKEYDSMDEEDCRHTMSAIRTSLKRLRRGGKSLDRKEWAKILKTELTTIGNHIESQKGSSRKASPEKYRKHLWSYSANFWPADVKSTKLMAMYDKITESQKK
# Sequence of Sialic acid-binding Ig-like lectin 9 (Homo sapiens) (Q9Y336 whole entry): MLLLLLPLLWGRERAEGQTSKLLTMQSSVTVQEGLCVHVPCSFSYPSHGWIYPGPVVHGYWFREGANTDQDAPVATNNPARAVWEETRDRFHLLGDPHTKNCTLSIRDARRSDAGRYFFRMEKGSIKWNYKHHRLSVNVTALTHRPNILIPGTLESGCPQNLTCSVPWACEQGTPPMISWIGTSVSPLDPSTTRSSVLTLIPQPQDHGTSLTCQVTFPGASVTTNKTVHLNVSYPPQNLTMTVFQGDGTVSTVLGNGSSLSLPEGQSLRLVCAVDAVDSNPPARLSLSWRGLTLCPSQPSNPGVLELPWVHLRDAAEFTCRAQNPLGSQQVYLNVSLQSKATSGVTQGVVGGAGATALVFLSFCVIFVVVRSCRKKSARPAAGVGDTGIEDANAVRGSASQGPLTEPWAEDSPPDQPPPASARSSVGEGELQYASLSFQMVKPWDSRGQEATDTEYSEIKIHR
# Sequence of Protein translocase subunit SecA (Escherichia coli (strain K12)) (P10408 whole entry): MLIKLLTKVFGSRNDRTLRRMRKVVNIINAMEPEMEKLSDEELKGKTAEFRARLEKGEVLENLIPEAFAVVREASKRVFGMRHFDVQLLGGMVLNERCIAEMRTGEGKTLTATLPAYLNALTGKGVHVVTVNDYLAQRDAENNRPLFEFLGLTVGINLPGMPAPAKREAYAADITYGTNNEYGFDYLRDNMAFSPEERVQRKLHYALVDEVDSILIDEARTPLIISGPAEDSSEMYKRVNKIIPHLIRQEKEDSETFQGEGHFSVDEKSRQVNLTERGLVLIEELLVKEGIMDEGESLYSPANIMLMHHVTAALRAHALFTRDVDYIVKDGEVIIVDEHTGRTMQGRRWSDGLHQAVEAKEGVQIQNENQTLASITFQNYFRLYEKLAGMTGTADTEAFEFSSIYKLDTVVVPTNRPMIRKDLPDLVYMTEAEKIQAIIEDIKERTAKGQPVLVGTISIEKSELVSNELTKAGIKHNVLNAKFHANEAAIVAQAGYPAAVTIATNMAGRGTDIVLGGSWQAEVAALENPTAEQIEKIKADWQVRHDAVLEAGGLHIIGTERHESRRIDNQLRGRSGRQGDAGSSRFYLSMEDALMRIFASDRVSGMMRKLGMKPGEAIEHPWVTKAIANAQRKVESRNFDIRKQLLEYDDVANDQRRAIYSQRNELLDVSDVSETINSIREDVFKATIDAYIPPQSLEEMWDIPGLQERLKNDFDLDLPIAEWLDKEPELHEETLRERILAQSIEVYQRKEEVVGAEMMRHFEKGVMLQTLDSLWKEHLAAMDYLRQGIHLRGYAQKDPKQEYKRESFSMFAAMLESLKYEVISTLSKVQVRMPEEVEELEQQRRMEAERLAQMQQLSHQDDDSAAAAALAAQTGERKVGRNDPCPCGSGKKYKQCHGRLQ
Compound,Percent Effect [1] [%],Percent Effect [2] [%],Percent Effect [3] [%],Percent Effect [4] [%],Percent Effect [5] [%],Percent Effect (Trypanosoma cruzi) [%],Percent Effect [6] [%],Percent Effect [7] [%],Percent Effect (Homo sapiens) [%],Percent Effect [8] [%],Percent Effect [9] [%],Percent Effect [10] [%],Percent Effect [11] [%]
CCS(=O)(=O)NC[C@]12COC[C@H]1CN(Cc1cc(C)on1)C2,-3.29,0,-3.83,4.08,3.76,-0.684,4.14,20.9,-25,1.54,5.41,12.8,-1.96
COc1c(Br)cc(Br)cc1CNC(C)Cn1cccn1 (centres undefined),-4.9,23.4,2.09,5.26,-2.65,-10.9,-3.56,1.01,35.9,15.4,4.85,9.76,-8.37
CC(C)N1CCc2c(CN(C)Cc3ccco3)cncc2C1,-2.76,0,-1.51,0.165,16.7,-3.86,-22.8,0.171,-0.596,-0.895,4.17,-7.5,-4.61
Cc1ccc(N2CCO[C@H]3CN(CC4CC4)C[C@H]32)nn1,-4.5,2.7,-6.1,0.95,-5.02,7.14,-0.319,19.6,-33.8,1.42,1.08,7.69,5.67
O=C(c1cc(-n2cnnn2)ccc1Cl)N1CCC2(CC1)OCCO2,-3.84,5.26,0.24,3.99,7.5,-3.21,-3.55,8.53,7.36,-4.29,3.19,5.2,-4.14
Cc1noc(C)c1CN1CCOC2(CCCN(c3nccs3)C2)C1 (centres undefined),-8.9,8,7.92,26.5,1.44,-6.18,-56.1,2.91,21.7,-14.3,-7.29,-30,-4.72
Cc1cc(CN2C[C@@H]3CCCO[C@@H]3[C@H](Nc3ccccn3)C2)no1,-6.36,8.11,1.17,2.41,16.5,1.47,4.22,7.3,2.28,10.7,5.38,16.1,-5.82
CCOCC(O)CN1CCN(C(=O)Cc2ccccc2C)CC1 (centres undefined),1.46,13.2,-3.28,-1.09,0.779,-8.65,8.43,8.69,20,30.3,0.49,9.76,-8.57
COc1ccccc1C1SCC(=O)Nc2n[nH]cc21 (centres undefined),-5.34,5.26,6.47,16.6,-1.26,-2.63,15.4,12.6,-13.4,5.55,3.19,2.6,-2.61
CC(C)CN1CCC2(CC1)C(=O)Nc1ccc(C(=O)N(C)C)cc12,-4.79,5.41,-0.578,-2.95,-1.19,-3.81,0.248,8.67,7.43,5.38,4.3,8.64,-2.28
Cc1nc(C)c(CC(=O)N2C[C@@H]3CC[C@H](C2)N(CC2CCC2)C3)c(=O)[nH]1,-2.23,18.9,-2.78,-35.4,21.6,4.2,16.1,16.2,-15.8,5.33,4.3,18.5,-11.7
Cc1cccc(CO[C@@H]2CC[C@H]3[C@H]2OCCN3Cc2ccsc2)n1,-6.22,21.3,0.204,-3.76,1.99,4.44,-38.9,13.3,20.3,-20.4,3.12,15,-6.6
Cc1nnc([C@H]2CC[C@@H]3[C@@H](CCN3Cc3c(C)noc3C)O2)o1,-0.00919,8,2.12,3.84,-0.659,-5.79,-54.3,11.4,-18.2,-1.17,6.25,22.5,-6.76
CCn1ccnc1CN1CCCN(C(=O)Cc2ccc(C)nc2)CC1,-2.41,5.2,1.82,5.72,3.18,2.45,3.16,10.4,-0.845,6.49,-0.952,0,-16.3
O=C(C1CCC1)N1CCC2(CC1)OCCO2,-3.54,-2.63,-4.73,2.75,1.15,-1.85,7.1,6.04,5.13,-1.29,0,5.2,-0.64
CCc1nc(CNC(C)Cn2cccn2)cs1 (centres undefined),-1.58,13.5,5.32,-19.1,12.1,2.36,-12,9.73,14.4,9.22,12.3,30.9,-13.1
COCC(=O)NC(C)Cc1cccc(OC)c1 (centres undefined),-1.72,13.2,-2.52,3.57,6.63,6.77,-0.383,11.5,8.48,24.3,10.3,21.9,-8.88
CCOCC(O)CN1CCN(C(=O)Cc2ccccc2Cl)CC1 (centres undefined),-5.33,0,-2.7,8.88,-1.32,-8.08,4.21,9.36,14,19.1,0.49,-2.44,-1.37
